High-throughput results (PubChem)
LMNA splice mod: LMNA splicing modulation | AID 1487 | Potency, µM (highest dose often 46.1 µM), without a hit: top-dose ratio change, negative = inhibition, hits mostly inhibitors | hit rate 0.01% among 200,000 | HeLa LMNA splicing GFP/RFP minigene ratio, 48 h; active = well fitted inhibition curve with a large enough effect in the signal ratio, with a control signal flat, not every such curve was filed as active; inconclusive = small, poorly fitted or top-dose-only effect, or effect the other way, or a change in a side signal; the % refers to the signal ratio; note: potency is the fitted concentration of half-maximal effect
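Read-out is the ratio of GFP to DsRed2 object intensity, acquired by 488 nm laser-scanning cytometry on HeLa lamin A-EGFP minigene reporter cells. Compound incubation 48 hrs at 37 °C in Opti-MEM with 2% FBS; DMSO 0.5% final.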
PNC inhibitor: perinucleolar compartment assembly inhibition. activity change (PNC), negative = inhibition, % at 10 µM. hit rate 3.1% among 140,000. AID 2417. PC3M PTB-GFP, PNC prevalence imaging, 16 h; active compounds read low;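 active = readout at or below -70, meaning at least 70% loss of cells showing the perinucleolar compartment, a nuclear body marking cancer cells; inconclusive = readout between -30 and a set limit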;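 note: plate controls were DMSO wells for no effect and camptothecin positive control wells for full effect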
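Compounds are pinned in duplicate onto adhered PC3M cells stably expressing GFP-tagged PTB and incubated 16 h at 37 C. Cells are then fixed, nuclei stained with Hoechst, and PNC-positive cells counted.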
ALDH1A1 block: ALDH1A1 (human) enzyme inhibition. P00352. Purified ALDH1A1, NADH fluorescence, propionaldehyde substrate. Potency, µM (top dose mostly 75.3 µM), for inactives: at the top dose activity, negative = inhibition, most hits filed as inhibitors. hit rate 7.3% among 220,000;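 note: potency is the fitted concentration of half-maximal effect; plate controls were no enzyme wells and a reference inhibitor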
Target sequence (P00352 whole entry, looked up): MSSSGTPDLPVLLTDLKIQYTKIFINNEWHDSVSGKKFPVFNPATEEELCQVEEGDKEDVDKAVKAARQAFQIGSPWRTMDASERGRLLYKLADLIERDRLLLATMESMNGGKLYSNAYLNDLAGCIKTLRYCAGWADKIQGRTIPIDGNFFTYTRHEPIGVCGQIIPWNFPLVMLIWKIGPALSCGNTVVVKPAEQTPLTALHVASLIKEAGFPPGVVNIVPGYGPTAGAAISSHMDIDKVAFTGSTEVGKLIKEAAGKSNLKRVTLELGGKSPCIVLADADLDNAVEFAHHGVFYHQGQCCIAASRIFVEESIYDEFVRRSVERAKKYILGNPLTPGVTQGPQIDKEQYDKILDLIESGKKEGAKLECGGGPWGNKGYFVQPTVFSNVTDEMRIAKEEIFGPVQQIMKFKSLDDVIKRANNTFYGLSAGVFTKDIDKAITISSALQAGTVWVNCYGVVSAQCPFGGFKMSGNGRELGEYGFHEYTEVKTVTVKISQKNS
12-hLO inh: 12-hLO (ALOX12) enzyme inhibition; purified 12-hLO, xylenol orange hydroperoxide absorbance; Potency, µM (series often up to 57.1 µM), for inactives: top-dose activity change, negative = inhibition, most hits filed as inhibitors; hit rate 0.12% among 150,000; AID 1452; active = well fitted inhibition curve with a large enough effect; inconclusive = small, poorly fitted or top-dose-only effect; note: potency is the fitted concentration of half-maximal effect; nearly all actives have a fitted effect of over 55% in size
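Lipoxygenase turnover measured by absorbance at 573 and 405 nm after Fe-XO development. Human 12hLO 150 nM, arachidonate 40 uM, pH 7.0 Hepes buffer with detergent; 15 min compound preincubation, 30 min reaction.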
HPGD block: HPGD (human) dehydrogenase inhibition. purified HPGD, NADH fluorescence kinetic, PGE2 substrate. Potency, µM, for the others: top-dose activity change, negative = inhibition, hits mostly inhibitors. hit rate 4.3% among 150,000; note: potency is the fitted concentration of half-maximal effect
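NADH formation kinetics: reaction with 30 uM PGE2 and 1 mM NAD+ (final), 20 nM enzyme, Tris-HCl pH 8 with Tween 20, after 15 min compound preincubation at room temperature. Fluorescence change, last versus first of five reads.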
An asterisk follows results filed as active; ? = inconclusive; / = no result given; [ ] = another dose, or the depositor's remark. Hits are enriched below; roughly 10% of the tested compounds scored in any of these assays. Unless noted, calls come from the whole dose curve; as a rule, active = well fitted inhibition curve with a large enough effect (not every such curve was filed as active); inconclusive = small, poorly fitted or top-dose-only effect, or another doubt; inactive = no such curve, though single readings can be large or run the other way. Unless noted, % is set by controls: 0 for no effect and ±100 for the full control effect.

SMILES | LMNA splice mod | PNC inhibitor | ALDH1A1 block | 12-hLO inh | HPGD block
S=C(Nc1ccccc1Cl)Nc1ccc(Cl)cc1Cl | 9.2% | 3.7 | ? | 0.7% | -25.4%
CCc1nc2ccccc2c(C(=O)OCc2nnc(-c3ccccc3)o2)c1C | ? | 4.8 | ? | -5.1% | 20µM*
COc1ccc(Nc2oc(-c3ccc(COc4cccc(C)c4)o3)nc2C#N)cc1 | -6.7%[46 µM] | / | / | / | /
CN(CCNC(=O)c1cn(C)c2ccc(S(=O)(=O)N3CCCC3)cc2c1=O)CCc1ccccc1 | -0.4% | ? | 31.6µM* | -3.1% | -6.7%
CCOC(=O)/C(=N\NC(=O)c1ccccc1)c1ccccc1 | 9.1% | ? | -1.8% | 4.6% | -6.3%
N/C(=N\OC(=O)c1ccc2c(c1)OCO2)c1ccc(Cl)cc1 | 13.6% | ? | 0.7% | -2.8% | -18.5%
CN(C)c1ccc(C(CNS(=O)(=O)c2ccc3ccccc3c2)c2c[nH]c3ccccc23)cc1 (configuration not stated) | -18.9% | ? | -8.8% | -4.6% | -3.7%
O=C(CCS(=O)(=O)c1cccc2nsnc12)NCc1ccccc1 | -5.5% | -26.4 | ? | 1.6% | -6.0%
O=C(CSc1nnnn1Cc1ccccc1)NCC(=O)c1ccccc1 | 8.7% | ? | 8.91µM* | -0.3% | -10.5%
C/C(=N\Nc1ccc(F)cc1F)c1ccc(N2CCOCC2)cc1 | 14.4%[46 µM] | / | 15.8µM* | / | /
CC(C)(C)C(=O)Nc1ccccc1C(=O)NCc1ccco1 | ? | -137.9* | ? | -6.4% | -29.4%
COc1cc(NS(=O)(=O)c2ccc(F)cc2)c(OC)cc1NC(C)=O | ? | 14.1 | 7.94µM* | -6.0% | -13.1%
Cn1c(-c2cnn(-c3ccccc3)c2-n2cccc2)n[nH]c1=S | 20.9%[46 µM] | / | 22.4µM* | / | /
CCn1ccc2cc(S(=O)(=O)N3CCC(C(=O)NCCc4ccccc4)CC3)ccc21 | 8.8%[46 µM] | / | / | / | /
COc1ccc(CC(=O)NCc2ccc3c(c2)CCN3C(C)=O)cc1 | 10.4%[46 µM] | / | / | / | /
Cc1ccc(-c2csc3nnc(SCC(=O)N4CCN(Cc5ccccc5)CC4)n23)cc1 | 6.6% | 16.5 | 14.1µM* | -6.6% | -12.0%
COC(=O)c1ccccc1NC(=O)Cn1c(=O)nc(-c2ccccc2)c2cc(Cl)ccc21 | 2.8%[46 µM] | / | / | / | /
CCOc1ccc(S(=O)(=O)Nc2cccc(OC)c2)cc1 | ? | ? | ? | -3.7% | ?
Cc1nn(C(C)C)c(C)c1CN1CCCC(C(=O)c2cccc(OC(C)C)c2)C1 (configuration not stated) | ? | / | 11.7% | / | /
CC(C)(C)OC(=O)NCCCC[C@H](NC(=O)c1nc[nH]c1C(=O)NC(c1ccccc1)c1ccccc1)C(=O)OC(C)(C)C | / | / | 2.82µM* | / | /
Cn1nnnc1SCC(=O)N1CCCc2ccccc21 | -7.1% | -15.2 | 2.1% | 6.1% | -7.4%
CC1CCN(S(=O)(=O)c2ccc3c(c2)CCC(=O)N3CC(=O)Nc2cccc(C#N)c2)CC1 | 11.8%[46 µM] | / | / | / | /
O=C(NC1CCCCC1)c1ccc2c(c1)sc1nc(-c3ccccc3)cn12 | 24.0%[46 µM] | / | / | / | /
O=C(NC1CCCCC1)C(c1ccc2ncccc2c1)N(Cc1ccc(F)cc1)C(=O)c1ccc2c(c1)OCCO2 (configuration not stated) | 11.6% | -7.8 | ? | 4.1% | -5.4%
O=C1SCC(c2ccc(Cl)cc2Cl)=NN1Cc1nnc(-c2ccccc2)o1 | ? | 24.2 | -6.7% | 0.3% | 31.6µM*
SMILES | LMNA splice mod | PNC inhibitor | ALDH1A1 block | 12-hLO inh | HPGD block
CCCCc1nc2c(c3c1C[C@H](C)OC3)CN(S(=O)(=O)c1ccc(Cl)c3nonc13)CC2 | ? | / | ? | -3.3%[11.4 µM] | -2.4%
Cc1ccc(N2C(=O)[C@@H]3C(C(=O)C(c4ccccc4)c4ccccc4)=NN[C@@H]3C2=O)cc1 | -19.5% | ? | 22.4µM* | -4.5% | -13.6%
Cc1cc(Br)ccc1SCC(=O)OCC(=O)NC1CCCC1 | -1.3%[46 µM] | / | -7.9% | / | /
O=c1cnc2cnc(OCc3ccccc3)nc2n1Cc1ccc(F)cc1 | / | / | ? | -22.4% | 31.6µM*
O=C(CNC(=O)c1ccco1)Nc1ccc(F)cc1 | / | / | 6.2% | / | /
Cc1cc2[nH]c(=S)[nH]c2cc1C | -17.5% | ? | 28.2µM* | -3.8% | 14.1µM*
CSc1nc2sc3c(c2c2nncn12)CCC3 | -7.6% | -20.4 | 7.94µM* | 1.9% | -11.6%
CCCCN(C)C(=O)c1cn(CC)c2nc(C)ccc2c1=O | 5.1% | -11.4 | 5.4% | -4.2% | -16.0%
